# Hits are enriched below; roughly 11% of the tested compounds scored in any of these assays.
# FLuc inh – Photinus pyralis luciferase inhibition | purified P. pyralis luciferase, luminescence, biochemical | AID 1347043 | 2.5% of 76,000 active | Potency, µM (top dose mostly 115 µM), actives largely listed as inhibitors; also: nearly all actives have a fitted effect of over 65% in size
#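 Biochemical qHTS: compound (6-point titration) added to 10uM D-luciferin plus 10uM ATP in Tris acetate pH 7.5 buffer with Mg, Tween-20 and BSA, then purified enzyme at 10nM; light output imaged.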
# hNpr1 antagonist – human Npr1 receptor antagonism | HEK293 hNpr1 GloSensor cGMP, ANP-stimulated luminescence | Potency, µM (highest dose often 46.3 µM), usual class: inhibitors | 1.6% of 76,000 active | AID 1347048; calls by dose curve; also: nearly all actives have a fitted effect of over 60% in size
#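 HEK293 cells stably expressing human Npr1 and cGMP GloSensor pGS-40F, loaded 2 h with 2% GloSensor reagent, given compound 30 min at room temperature. Luminescence read before and 20 min after 0.1 nM hNppA.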
# NIH3T3 tox – cytotoxic compounds in NIH 3T3 cells; NIH 3T3 viability, CellTiter-Glo ATP luminescence, 48-72 h; Potency, µM (titrated, usually from 96.7 µM), actives largely listed as inhibitors; 4.3% of 94,000 active; AID 1345082; also: nearly all actives have a fitted effect of over 55% in size
#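 Cytotoxicity is measured as loss of cellular ATP: NIH 3T3 cells (400/well) are exposed to compound for 48 or 72 hr at 37 °C, then CellTiter-Glo luminescence is imaged after 10 min at room temperature.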
# HEK cytotox – kills HEK 293 cells | AID 1345083 | HEK 293 viability, ATP luminescence (CellTiter-Glo), 48-72 h | Potency, µM (titrated, usually from 115 µM), hits mostly inhibitors | 6.6% of 94,000 active; also: nearly all actives have a fitted effect of over 60% in size
#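 HEK 293 cells at 250 cells/well were exposed to compounds by pintool transfer for 48 or 72 hr at 37 degree Celsius, 5% CO2. Viability was read as ATP-coupled luminescence with CellTiter-Glo after 10 min at room temperature.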
# NPR1 antag cnf – confirmation of human Npr1 natriuretic peptide receptor antagonists; shares compounds with hNpr1 antagonist; HEK293 hNpr1 cGMP GloSensor luminescence, ANP-stimulated; Potency, µM (series often up to 57.6 µM), most hits filed as inhibitors; 76% of 1,400 active; AID 1347044; calls by dose curve; also: nearly all actives have a fitted effect of over 70% in size
# NPR2 antag – selectivity test of Npr1 antagonists against human Npr2; shares compounds with hNpr1 antagonist; HEK293 hNpr2 GloSensor cGMP luminescence, CNP-stimulated; Potency, µM (highest dose often 57.6 µM), most hits filed as inhibitors; 67% of 1,400 active; AID 1347046; calls by dose curve; also: nearly all actives have a fitted effect of over 70% in size
# Target sequence (P20594 whole entry, looked up): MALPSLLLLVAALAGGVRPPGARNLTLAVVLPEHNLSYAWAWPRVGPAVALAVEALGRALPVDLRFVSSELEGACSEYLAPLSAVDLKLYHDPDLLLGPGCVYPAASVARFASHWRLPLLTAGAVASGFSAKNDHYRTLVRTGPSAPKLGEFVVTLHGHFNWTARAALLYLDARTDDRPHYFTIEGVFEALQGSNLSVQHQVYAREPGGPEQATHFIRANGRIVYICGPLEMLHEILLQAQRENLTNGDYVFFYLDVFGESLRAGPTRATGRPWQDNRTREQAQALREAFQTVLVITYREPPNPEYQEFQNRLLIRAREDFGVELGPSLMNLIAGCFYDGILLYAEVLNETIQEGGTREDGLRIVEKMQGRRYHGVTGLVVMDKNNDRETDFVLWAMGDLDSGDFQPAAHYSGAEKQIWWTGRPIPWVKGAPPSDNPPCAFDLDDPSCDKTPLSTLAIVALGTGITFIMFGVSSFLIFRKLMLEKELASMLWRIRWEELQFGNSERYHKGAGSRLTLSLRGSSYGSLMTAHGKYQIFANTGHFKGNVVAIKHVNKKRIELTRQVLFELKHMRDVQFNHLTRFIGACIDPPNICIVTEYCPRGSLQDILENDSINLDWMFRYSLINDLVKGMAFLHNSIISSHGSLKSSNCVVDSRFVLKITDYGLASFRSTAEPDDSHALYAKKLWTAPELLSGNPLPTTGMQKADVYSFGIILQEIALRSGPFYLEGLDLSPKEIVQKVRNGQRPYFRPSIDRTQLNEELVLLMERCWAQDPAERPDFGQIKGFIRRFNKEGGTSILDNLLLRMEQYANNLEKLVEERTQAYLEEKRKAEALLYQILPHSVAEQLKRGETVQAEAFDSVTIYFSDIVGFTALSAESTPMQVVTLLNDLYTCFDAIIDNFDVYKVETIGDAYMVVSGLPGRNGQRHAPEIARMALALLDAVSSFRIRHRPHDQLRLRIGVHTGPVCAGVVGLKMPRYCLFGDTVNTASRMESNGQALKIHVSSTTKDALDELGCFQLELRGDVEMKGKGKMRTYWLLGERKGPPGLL
# FLuc inh counter – counter-screen for Npr1 antagonists: firefly luciferase inhibitors. shares compounds with hNpr1 antagonist. purified FLuc enzyme, luminescence, Km substrate. Potency, µM (top dose mostly 57.6 µM), most hits filed as inhibitors. 0.7% of 1,400 active
# GloSensor cGMP – reduces cGMP signal in GloSensor control cells; HEK293 GloSensor cGMP, SNP-stimulated, luminescence; 69% of 1,400 active; shares compounds with hNpr1 antagonist; Potency, µM (doses to about 57.6 µM), hits mostly inhibitors; calls by dose curve; also: nearly all actives have a fitted effect of over 70% in size
# Numbers stand for hits; – = inactive; ? = inconclusive; · = no result given. Unless noted, calls follow the shape of the dose curve; as a rule, active = well fitted curve in the direction sought with a large enough effect; inconclusive = small, poorly fitted or top-dose-only effect, or another doubt; inactive = no such curve, though single readings can be large; an effect the other way counts as inactive or inconclusive.
SMILES,FLuc inh,hNpr1 antagonist,NIH3T3 tox,HEK cytotox,NPR1 antag cnf,NPR2 antag,FLuc inh counter,GloSensor cGMP
CS(=O)(=O)c1ccc(CN2CC[C@@H](c3ccc4ccccc4c3)[C@H](O)C2)cc1,–,?,?,40µM,?,?,–,24µM
COc1cccc(C(=O)N2CC(Oc3cccc(-c4nc(-c5ccccc5)no4)c3)C2)c1,?,–,?,?,·,·,·,·
Cc1nn(C)cc1C(=O)N[C@@H]1CN(C2CCOCC2)C[C@H]1CN(C)C,–,–,–,–,·,·,·,·
CN(Cc1cccnc1)C(=O)C1CCCCC(=O)N1C (stereo not drawn),–,–,–,–,·,·,·,·
CCOc1ccc(C(=O)N2CCC3(CC2)N=C(c2ccc(Cl)cc2)NO3)cc1,–,8.91µM,–,?,19.3µM,17.2µM,–,15.3µM
O=C(N[C@H]1CO[C@H]2[C@@H]1OC[C@@H]2Nc1nccc(-c2ccc(-c3ccccc3)cc2)n1)C1CCCCC1,–,?,?,?,27.3µM,?,–,21.7µM
O=C(Nc1cccnc1)c1nc2c(o1)CCN(Cc1ccc(F)cc1F)CC2,–,32µM,?,?,40µM,40µM,–,35µM
COc1ccc(N2CC(C(=O)NCc3cccs3)NC2=O)cc1 (stereo not drawn),–,–,–,–,·,·,·,·
CN1CCC2(C1)CN(Cc1ccccc1)c1ccc(C(=O)NC3CC3)cc12 (stereo not drawn),–,–,–,?,·,·,·,·
CN(CCc1ccccc1)C(=O)CCC1CCN(c2cc(NC3CC3)ncn2)CC1,–,11µM,?,35µM,22µM,22µM,–,14µM
COc1ccc(C(=O)N2CCC3(CC2)N=C(c2ccc(Cl)cc2)NO3)cc1OC,–,11.2µM,–,?,10.9µM,12.2µM,–,9.68µM
Cc1ccc([S+](=O)([O-])NC2CCCN(CCn3nc4n(c3=O)CCCC4)C2)cc1 (stereo not drawn),·,·,–,–,·,·,·,·
CCNC(=O)CCc1c(C)nn(-c2ccc(F)cc2)c1Oc1ccccc1F,–,–,?,?,·,·,·,·
O=C(c1ccc(Cl)cc1)N1CCC2(CC1)C(=O)NCN2Cc1ccc(Cl)cc1,·,·,–,–,·,·,·,·
COc1ccc(CN2C(=O)[C@@H]3C[C@@H](CN3Cc3cccs3)Oc3ccccc32)cc1,–,?,?,79µM,?,?,–,–
Cc1ccc(NC(=O)Cn2c(N3CCC(C)CC3)nc(C)cc2=O)cc1,–,?,?,?,·,·,·,·
CCOc1ccc(CC(=O)N2CCC(Cc3nc(C(C)C)no3)CC2)cc1OCC,–,–,?,?,·,·,·,·
Cc1cccc2nc(C(=O)N3CCCC(c4[nH]ncc4-c4ccccc4)C3)cn12 (stereo not drawn),–,?,?,?,?,?,–,–
Cc1n[nH]c(C)c1CCNC(=O)c1ccccc1OC1CCN(Cc2ccccn2)CC1,–,–,–,–,·,·,·,·
Cc1ccc(C(=O)N[C@H]2CO[C@H]3[C@@H]2OC[C@@H]3Nc2nccc(-c3ccc(-c4ccccc4)cc3)n2)cc1,–,?,–,12.6µM,?,–,–,–
CO[C@@H]1COCC[C@H]1NC(=O)CCCn1nnc(-c2ccc(F)cc2)n1,–,–,–,–,·,·,·,·
O=C(C1CCCCC1)N1CCC(n2cc(-c3nc(-c4ccccc4)no3)nn2)CC1,–,–,–,–,·,·,·,·
Cc1ccccc1-c1cnc2[nH]cc(CC(=O)N3CCOCC3)c2c1,–,2.8µM,–,112µM,2.8µM,4.4µM,–,2.2µM
C[S+](=O)([O-])N1CCc2nc(-c3ccccc3)nc(-c3ccc(Cl)cc3)c2C1,–,–,–,–,·,·,·,·
O=C1NC(=NC2CCCC2)C2(CCCN(Cc3cccnc3)C2)N1c1cc(F)cc(F)c1 (stereo not drawn),·,·,25µM,–,–,–,–,–
O[C@H]1CC[C@@H](Cc2cc(-c3ccc(F)cc3)on2)O[C@@H]1CNC1CCCCC1,–,?,40µM,?,?,?,–,–

# Bioassay records (PubChem)
